# In all, about 310,000 compounds went through this assay and about 14,000 (4.5%) showed an effect of 50% or more. The effect is printed as a negative number. The list comes from a sample in which strong results are over-represented; it also holds similar structures and randomly drawn compounds.
# Target: human ether-à-go-go-related gene (hERG) potassium channel (human, UniProt Q12809)
# Experiment: primary screen, population patch clamp on CHO cells stably expressing hERG; higher = less effect of the substance
# 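Further: peak tail current of the secondary pulse compared with the same well before compound.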
# Chain of human ether-à-go-go-related gene (hERG) potassium channel (Q12809 whole entry, looked up): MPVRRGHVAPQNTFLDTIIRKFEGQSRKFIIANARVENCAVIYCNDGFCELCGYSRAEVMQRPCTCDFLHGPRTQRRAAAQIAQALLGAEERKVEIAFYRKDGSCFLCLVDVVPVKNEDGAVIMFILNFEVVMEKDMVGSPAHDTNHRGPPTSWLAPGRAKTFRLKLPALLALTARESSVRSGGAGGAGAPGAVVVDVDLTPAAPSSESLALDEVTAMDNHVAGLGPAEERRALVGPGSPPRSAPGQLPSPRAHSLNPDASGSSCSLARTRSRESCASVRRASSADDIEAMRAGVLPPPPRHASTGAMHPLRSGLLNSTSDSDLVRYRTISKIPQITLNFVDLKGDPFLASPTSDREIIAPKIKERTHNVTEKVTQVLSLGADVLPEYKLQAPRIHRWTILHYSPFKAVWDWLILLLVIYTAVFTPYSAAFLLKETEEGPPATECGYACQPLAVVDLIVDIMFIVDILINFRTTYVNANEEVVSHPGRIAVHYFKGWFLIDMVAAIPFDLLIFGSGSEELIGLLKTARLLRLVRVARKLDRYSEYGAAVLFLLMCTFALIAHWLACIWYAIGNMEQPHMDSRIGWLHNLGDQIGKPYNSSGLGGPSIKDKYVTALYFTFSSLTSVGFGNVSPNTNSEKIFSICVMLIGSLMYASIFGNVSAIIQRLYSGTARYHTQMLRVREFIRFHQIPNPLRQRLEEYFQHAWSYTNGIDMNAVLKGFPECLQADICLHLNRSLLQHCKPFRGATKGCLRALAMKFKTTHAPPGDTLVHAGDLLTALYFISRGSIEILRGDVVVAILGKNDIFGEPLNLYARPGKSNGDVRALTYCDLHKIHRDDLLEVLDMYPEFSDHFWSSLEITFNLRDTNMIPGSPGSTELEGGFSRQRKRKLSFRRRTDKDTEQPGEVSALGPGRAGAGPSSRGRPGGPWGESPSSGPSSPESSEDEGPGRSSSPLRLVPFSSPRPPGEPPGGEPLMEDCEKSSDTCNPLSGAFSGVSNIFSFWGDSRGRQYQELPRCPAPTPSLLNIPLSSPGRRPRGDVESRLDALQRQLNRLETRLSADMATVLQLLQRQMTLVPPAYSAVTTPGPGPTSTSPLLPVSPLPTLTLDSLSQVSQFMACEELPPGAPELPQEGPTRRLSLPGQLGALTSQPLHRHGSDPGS
row,SMILES,"hERG current change (%, negative = inhibition) at 10uM [%]"
1,CCCCOc1ccc(OCCCN2CCOCC2)cc1.Cl,-23.1
2,Cc1csc(CNC(=O)c2ccc(OC3CCN(CCc4ccccc4)CC3)cc2)n1,-55.3
3,COCCCNC(=S)N1CCN(c2nc(-c3ccccc3)cs2)CC1,-5.55
4,Cn1c(C(=O)O)ccc1S(=O)(=O)N(Cc1ccccc1)Cc1ccccc1,16.5
5,CCOC(=O)C1CCCN(S(=O)(=O)c2ccc3c(c2)CC(C)N3C(=O)C2CC2)C1 (stereo not drawn),9.65
6,O=C(NNC(=O)c1ccco1)c1cccc(Br)c1,0.684
7,O=C(Cn1nc(-c2ccccc2)ccc1=O)N1CCOCC1,-6.25
8,COc1ccc(/C=C/C(=O)NCCCN2CCCC2)cc1,-44.5
9,O=C(c1ccco1)N1CCN(Cc2nc3cc(Cl)ccc3c(=O)[nH]2)CC1,-61.8
10,COc1cccc(C(=O)C2CCCN(C(=O)c3ccccc3Cl)C2)c1 (stereo not drawn),5.15
11,CN(C(=O)c1cccc(NC(=O)c2ccco2)c1)c1ccccc1,13.3
12,O=C(Nc1cccc(C(=O)O)c1)/C(=C\c1ccco1)NC(=O)c1ccc(Br)o1,-28.1
13,Cc1ccc(N/C(N)=N/c2nc(C)cc(N3CCCCC3)n2)c(C)c1,-83
14,CCOC(=O)c1cnn(-c2ccccc2)c1-n1cccc1,-8.27
15,COc1cc(CNC(=O)CCn2nc(C)c3c(C)n(-c4ccccc4)nc3c2=O)cc(OC)c1OC,12
16,O=C(CSc1ccc(Cl)cc1)Nc1ccccc1N1CCN(C(=O)c2ccccc2)CC1,-14.9
17,COc1ccc(S(=O)(=O)N(CC(=O)NCc2ccncc2)c2ccc(C)cc2)cc1OC,-6.77
18,CCOc1ccc(C2CC(c3cccc(OC)c3)Nc3nc(N)nn32)cc1 (stereo not drawn),-26
19,COc1ccc(/C=N/NC(=O)c2ccc(F)cc2)cc1CN1CCc2cc(OC)c(OC)cc2C1C (stereo not drawn),-88.3
20,CCOC(=O)c1c(NCC2CCCO2)c2ccccc2[nH]c1=O (stereo not drawn),0.695
21,CCN(CC)C(=O)CSc1nc2c(sc(=S)n2-c2ccccc2)c(=O)n1Cc1ccco1,-78.7
22,Cc1csc(=O)n1CC(=O)OCC(=O)Nc1cc(Cl)ccc1[N+](=O)[O-],-17.8
23,CN(Cc1ccccc1)C(=O)c1nc2ccccn2c1CNCCn1cccn1,-32.3
24,Cc1cc(Cl)ccc1NC(=O)Cn1cncn1,14.3
